Each structure is given as a SMILES string. “And” between values parts separate entries of the source, which are not always exact repeats. Identical values can stand only once. This is part of a sample that, as a whole, favours compounds with a hit. Of some 83,000 tested, about 20% had one in any assay.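 Plates (96-well) were seeded with cells, treated with compound at one concentration, and incubated for 48 hours before percent growth was determined.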 The source made the active and inactive calls. How the source made its calls: active means growth percent below 10; inactive means the rest.

The test has as its system MOLT-4 leukemia. In words: NCI-60 one-dose screen, 48 h (100 = growth as untreated, 0 = no growth, -100 = all killed). The following applies: 10 µM unless noted.
Take `N#Cc1nc(-c2ccccc2)oc1N1CCC(C2(C(F)(F)F)N=N2)CC1`: the growth is 101% (inactive). On to `CNC(=O)c1cc(N2CCc3cc(NC(=O)Nc4ccc(N5CCOCC5)c(C(F)(F)F)c4)ccc32)ccn1`, for which the growth is 22.9% (inactive). Turning to `O=C(CCCCCCNC(=O)C(O)(O)C(F)(F)F)Nc1ccc(Br)cc1`, the growth is 13.2% (inactive).

On to `Cc1csc(/N=C(N)/N=C(\N)c2cccnc2)n1`, for which the growth is 83% (inactive). Turning to `C=C1CCc2nc(SCC(=O)O)ccc2N1`, the growth was 97.5% (inactive). `CCCCOc1ccc(S(=O)(=O)N2CCN(c3nc(C)cc(N4CCOCC4)n3)CC2)cc1`: the growth was 26.1% (inactive). On to `CCn1c2ccc(/C=N/N(C)S(=O)(=O)CCN(C)C)cc2c2cc(/C=N/N(C)S(=O)(=O)CCN(C)C)ccc21`, for which the growth is 15.1% (inactive). As for `NCCNC(=O)c1cccc(COc2ccccc2NC(=O)c2cc(Br)c(Br)[nH]2)c1`, the figure is 68.7% (inactive); as for `CNC(=O)Nc1ccc(Nc2cc(-c3ccc(-n4cccn4)cc3)[nH]n2)c(C)c1`, 91.1% (inactive); as for `CCN(CC)c1ccc(/C=N/NC(=O)c2ccc(S(N)(=O)=O)cc2)c(O)c1`, 11.2% (inactive). For the compound `COc1cc(-c2nc(-c3ccccc3)[nH]c2-c2ccnc(NCCCNS(=O)(=O)c3cccc(F)c3)n2)ccc1F`, the growth is 54.4% (inactive). Consider `C/C=C/CC(C)C(O)[C@H](NC(=O)[C@@H]1CCCN1C(=O)[C@](C)(CC)NC(=O)CCCCCCCCC)C(=O)N[C@@](C)(CC)C(=O)N[C@@H](CCC(N)=O)C(=O)N[C@H](CCC(N)=O)C(=O)NC(C)(C)C(=O)NC(C)(C)C(=O)N[C@@H](CCC(N)=O)C(=O)N[C@H](CC(C)C)C(=O)N[C@H](CO)CC(C)C` (some centres undefined), for which the growth is 49.5% (inactive) and -8.22% (active). As to `O=S(=O)(NCCCNc1nccc(-c2[nH]c(-c3ccccc3)nc2-c2ccc(F)c(O)c2)n1)c1ccc(C(F)(F)F)cc1`, the growth was 17.2% (inactive). Regarding `N#Cc1c(-c2cccs2)c(C#N)c(=O)n(Cc2nc3ccccc3[nH]2)c1N`, the growth is 102% (inactive). On to `Cc1ccc2c(n1)C(=O)C(Cl)=C(Nc1ccccc1C(=O)OC(C)(C)C)C2=O`, for which the growth is -32.6% (active).

`Brc1cccc(-c2cc(-c3ccc4c(c3)OC=CO4)[nH]n2)c1`: the growth is 29.2% (inactive).

Take `CN1CCN(CCCCCC(=O)Nc2nc(-c3cccc(NS(=O)(=O)c4cccc5c(N(C)C)cccc45)c3)cs2)CC1`: the growth was 39.5% (inactive). Take `O=C(CSc1nnc(-c2ccc(Cl)cc2)n1-c1ccccc1)Nc1ccc(Cl)cc1`: the growth was 84.6% (inactive). In the case of `NC1[C@H]2CN(c3cnc(C(=O)Nc4cc(F)cc5cccnc45)cn3)C[C@@H]12` (some centres undefined) it was 18.1% (inactive); in that of `CC1CCN(CC(=O)Nn2c(COc3ccccc3)nc3ccccc3c2=O)CC1`, 88.1% (inactive).

For the compound `CCCCSC1=C(Cl)CN(c2ccccc2)C1=O`, the growth is 105% (inactive). On to `CC1=Cc2ccccc2OC12C=Cc1ccccc1O2` (centres undefined), for which the growth is 99.9% (inactive). Regarding `Brc1ccc(-c2cc(-c3ccc4c(c3)OC=CO4)n[nH]2)s1`, the growth was 72.6% (inactive). Consider `CC1=C(C)C(=O)C(Nc2cccc(C(=O)OC(C)(C)C)c2)=CC1=O`, for which the growth is 65% (inactive). Take `CCCC/C(=C\c1ccc(O)c(O)c1)C(=O)NC(Cc1ccccc1)C(=O)C(=O)NCCc1ccc(OC)cc1` (centres undefined): the growth is 85.4% (inactive).

Regarding `CCN(CC)c1ccc(/C=N/NC(=O)c2ccc(NS(C)(=O)=O)cc2)c(O)c1`, the growth is 9.84% (active). With `O=C(/C=C/C=C/c1csc(Br)n1)NO`, the growth is 75.3% (inactive). On to `O=C(CCCCCCNC(=O)C(O)(O)C(F)(F)F)Nc1ncc(-c2ccc(Br)cc2)s1`, for which the growth was 4.21% (active). With `Cc1cc(C)cc(NC2=C(Cl)C(=O)c3nc(C)ccc3C2=O)c1`, the growth was 24.6% (inactive). In the case of `C[C@@H]1OCC2(CCN(c3cnc(C(=O)Nc4cc(F)cc5cccnc45)cn3)CC2)[C@@H]1N` it was 20.8% (inactive); in that of `CN1CCN(c2ccc(Nc3nc(NCCCNS(=O)(=O)c4ccccc4)c4sccc4n3)cc2)CC1`, 26% (inactive); in that of `CCCCCCNC(=O)Oc1ccc(/C(=C(/C)c2ccc(OC)cc2)c2ccc(OCCN3CCCCCC3)cc2)cc1`, 9.66% (active). Consider `O=[N+]([O-])c1ccc(NC(=S)NNC(=S)Nc2ccc(Br)cc2)cc1`, for which the growth is 74.9% (inactive). In the case of `C#C[C@]1(O)CC[C@H]2[C@@H]3CC=C4c5sc(N6CCN(C)CC6)nc5CC[C@]4(C)[C@H]3CC[C@@]21C` it was 1.27% (active).

The record behind these values is PubChem BioAssay (NCI).
